Measured values as given in publication PMC7862700, “An all-to-all approach to the identification of sequence-specific readers for epigenetic DNA modifications on cytosine”.

Experiments:
Experiment in all cases: DAPPL (digital affinity profiling via proximity ligation, sequencing); 10 mM Tris-HCl pH 7.5, 50 mM NaCl, 1 mM DTT, 4% glycerol, room temperature, 30 min; GST-TFs on glutathione beads, 16-mer random dsDNA library, 0.1% formaldehyde crosslink after washing; high values mean tight binding
Conditions in all cases: protein: recombinant; tags: N-terminal GST; dsDNA, one strand shown
FLI1 = target: T1, FLI1 (Homo sapiens, UniProt Q01543 1-452)
T1 sequence: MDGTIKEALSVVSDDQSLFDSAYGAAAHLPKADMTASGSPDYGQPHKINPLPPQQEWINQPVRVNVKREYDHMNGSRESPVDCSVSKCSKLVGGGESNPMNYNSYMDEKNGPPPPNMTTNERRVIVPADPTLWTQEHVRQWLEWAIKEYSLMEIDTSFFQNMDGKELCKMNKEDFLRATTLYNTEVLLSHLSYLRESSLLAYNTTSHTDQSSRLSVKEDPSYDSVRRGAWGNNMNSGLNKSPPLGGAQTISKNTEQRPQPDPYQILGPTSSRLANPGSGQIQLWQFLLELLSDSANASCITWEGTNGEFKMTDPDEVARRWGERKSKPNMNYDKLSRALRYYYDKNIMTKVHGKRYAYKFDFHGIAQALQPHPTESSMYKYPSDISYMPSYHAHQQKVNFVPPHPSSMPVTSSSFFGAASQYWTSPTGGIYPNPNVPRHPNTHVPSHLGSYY
Method in brief: (§1)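 Pools were built from human transcription factors expressed in yeast as GST fusions, captured on glutathione beads and DNA-barcoded, along with a tag-only sample. Incubation with 200 nmole of a 16-mer random double-stranded DNA library lasted 30 min at room temperature in Tris/NaCl/DTT/glycerol buffer, and was followed by washing, 0.1% formaldehyde crosslinking, proximity ligation, PCR amplification and Illumina NextSeq500 sequencing. Binding signal is the quotient of each hexamer's read frequency for a factor and its frequency for the tag-only sample.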

ELK1 = target: T2, ELK1 (Homo sapiens, UniProt P19419 1-428)
T2 sequence: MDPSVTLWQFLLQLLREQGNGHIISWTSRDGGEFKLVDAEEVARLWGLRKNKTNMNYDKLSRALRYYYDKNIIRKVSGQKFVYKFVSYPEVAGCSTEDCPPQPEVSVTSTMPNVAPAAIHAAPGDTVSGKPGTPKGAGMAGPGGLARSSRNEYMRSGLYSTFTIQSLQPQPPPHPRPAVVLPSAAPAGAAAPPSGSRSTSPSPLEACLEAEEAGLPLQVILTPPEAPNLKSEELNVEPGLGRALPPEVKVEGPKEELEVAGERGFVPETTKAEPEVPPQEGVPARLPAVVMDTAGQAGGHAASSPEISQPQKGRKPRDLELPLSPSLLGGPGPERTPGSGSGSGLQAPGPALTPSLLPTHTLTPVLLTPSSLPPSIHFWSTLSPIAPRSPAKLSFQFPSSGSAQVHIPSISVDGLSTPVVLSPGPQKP
Method in brief: as §1

GABPA = target: T3, GABPA (Homo sapiens, UniProt Q06546 1-454)
T3 sequence: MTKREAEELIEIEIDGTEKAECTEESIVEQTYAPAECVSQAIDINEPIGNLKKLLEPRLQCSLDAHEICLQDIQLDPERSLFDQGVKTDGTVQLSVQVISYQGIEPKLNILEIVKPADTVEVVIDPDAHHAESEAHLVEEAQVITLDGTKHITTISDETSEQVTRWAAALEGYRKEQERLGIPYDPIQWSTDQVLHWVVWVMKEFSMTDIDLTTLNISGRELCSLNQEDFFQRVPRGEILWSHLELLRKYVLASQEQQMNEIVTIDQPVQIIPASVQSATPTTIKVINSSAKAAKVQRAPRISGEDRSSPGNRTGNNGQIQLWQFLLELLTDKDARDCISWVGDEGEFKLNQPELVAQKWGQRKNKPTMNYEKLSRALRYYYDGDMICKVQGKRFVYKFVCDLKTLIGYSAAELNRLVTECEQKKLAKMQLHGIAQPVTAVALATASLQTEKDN
Method in brief: as §1

ERG = target: T4, ERG (Homo sapiens, UniProt P11308 1-479)
T4 sequence: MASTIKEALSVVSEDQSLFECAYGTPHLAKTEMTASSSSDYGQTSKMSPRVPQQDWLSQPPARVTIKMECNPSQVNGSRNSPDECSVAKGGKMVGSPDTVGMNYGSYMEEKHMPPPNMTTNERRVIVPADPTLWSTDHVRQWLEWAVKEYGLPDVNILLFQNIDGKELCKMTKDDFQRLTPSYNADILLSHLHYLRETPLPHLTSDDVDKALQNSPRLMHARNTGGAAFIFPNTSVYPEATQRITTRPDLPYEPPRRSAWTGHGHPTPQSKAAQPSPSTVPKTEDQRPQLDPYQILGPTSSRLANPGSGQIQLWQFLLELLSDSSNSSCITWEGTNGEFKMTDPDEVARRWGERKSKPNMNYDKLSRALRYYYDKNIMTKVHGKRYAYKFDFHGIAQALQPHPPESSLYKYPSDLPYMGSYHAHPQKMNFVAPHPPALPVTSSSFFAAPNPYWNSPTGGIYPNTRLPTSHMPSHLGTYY
Method in brief: as §1

ELF1 = ELF1 (Homo sapiens, UniProt P32519 1-619)
Sequence of ELF1 (P32519 whole entry): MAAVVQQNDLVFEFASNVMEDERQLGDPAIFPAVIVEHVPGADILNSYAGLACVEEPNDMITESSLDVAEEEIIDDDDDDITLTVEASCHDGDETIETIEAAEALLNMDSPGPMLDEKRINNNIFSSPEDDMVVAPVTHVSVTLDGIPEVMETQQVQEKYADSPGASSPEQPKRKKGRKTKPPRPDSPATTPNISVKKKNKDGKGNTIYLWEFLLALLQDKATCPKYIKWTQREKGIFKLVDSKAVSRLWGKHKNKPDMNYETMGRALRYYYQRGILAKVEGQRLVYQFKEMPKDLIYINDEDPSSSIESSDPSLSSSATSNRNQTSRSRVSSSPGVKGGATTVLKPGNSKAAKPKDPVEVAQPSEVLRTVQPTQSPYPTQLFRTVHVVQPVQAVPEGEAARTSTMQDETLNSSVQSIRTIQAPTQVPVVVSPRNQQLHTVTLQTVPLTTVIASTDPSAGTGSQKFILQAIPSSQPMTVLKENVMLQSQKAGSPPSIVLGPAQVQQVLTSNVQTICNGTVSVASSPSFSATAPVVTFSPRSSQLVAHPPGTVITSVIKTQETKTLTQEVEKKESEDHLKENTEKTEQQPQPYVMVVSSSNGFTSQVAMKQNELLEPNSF
Method in brief: as §1

EHF = target: T5, EHF (Homo sapiens, UniProt Q9NZC4 1-300)
T5 sequence: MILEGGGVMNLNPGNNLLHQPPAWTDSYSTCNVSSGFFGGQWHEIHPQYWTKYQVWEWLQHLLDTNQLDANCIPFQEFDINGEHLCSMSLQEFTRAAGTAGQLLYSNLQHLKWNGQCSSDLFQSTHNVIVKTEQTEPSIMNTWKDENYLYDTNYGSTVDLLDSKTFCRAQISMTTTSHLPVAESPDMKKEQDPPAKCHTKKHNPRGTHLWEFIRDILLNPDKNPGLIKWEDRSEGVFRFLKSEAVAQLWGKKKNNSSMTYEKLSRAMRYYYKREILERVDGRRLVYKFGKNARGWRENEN
Method in brief: as §1

SPI1 = SPI1 (Homo sapiens, UniProt P17947 1-270)
Method in brief: as §1

SPIB = SPIB (Homo sapiens, UniProt Q01892 1-262)
Sequence of SPIB (Q01892 whole entry): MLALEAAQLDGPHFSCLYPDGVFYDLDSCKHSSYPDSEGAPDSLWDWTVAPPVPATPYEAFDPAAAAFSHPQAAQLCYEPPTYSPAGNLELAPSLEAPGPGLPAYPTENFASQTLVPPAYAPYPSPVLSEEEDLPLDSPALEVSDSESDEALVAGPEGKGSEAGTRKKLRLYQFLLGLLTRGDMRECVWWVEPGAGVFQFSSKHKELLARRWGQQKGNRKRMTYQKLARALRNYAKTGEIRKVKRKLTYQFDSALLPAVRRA
Method in brief: as §1

ELK3 = target: T6, ELK3 (Homo sapiens, UniProt P41970 1-407)
T6 sequence: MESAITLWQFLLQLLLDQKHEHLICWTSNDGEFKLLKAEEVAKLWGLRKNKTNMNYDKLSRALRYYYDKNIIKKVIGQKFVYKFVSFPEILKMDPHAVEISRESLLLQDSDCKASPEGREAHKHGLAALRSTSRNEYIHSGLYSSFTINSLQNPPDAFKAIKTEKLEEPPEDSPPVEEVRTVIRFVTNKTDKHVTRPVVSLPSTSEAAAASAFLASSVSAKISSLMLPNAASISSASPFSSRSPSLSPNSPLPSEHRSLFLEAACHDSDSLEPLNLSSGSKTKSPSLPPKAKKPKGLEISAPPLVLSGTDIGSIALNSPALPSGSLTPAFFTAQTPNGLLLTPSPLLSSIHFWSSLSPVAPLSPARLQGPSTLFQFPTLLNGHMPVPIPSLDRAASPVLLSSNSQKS
Method in brief: as §1

Sequence | binding signal (FLI1) | binding signal (ELK1) | binding signal (GABPA) | binding signal (ERG) | binding signal (ELF1) | binding signal (EHF) | binding signal (SPI1) | binding signal (SPIB) | binding signal (ELK3)
TCATTC | 1.27 fold enrichment (6-mer frequency, TF over GST control) | 1.22 fold enrichment (6-mer frequency, TF over GST control) | 1.26 fold enrichment (6-mer frequency, TF over GST control) | 1.27 fold enrichment (6-mer frequency, TF over GST control) | 1.28 fold enrichment (6-mer frequency, TF over GST control) | 1.17 fold enrichment (6-mer frequency, TF over GST control) | 1.24 fold enrichment (6-mer frequency, TF over GST control) | 1.19 fold enrichment (6-mer frequency, TF over GST control) | 1.28 fold enrichment (6-mer frequency, TF over GST control)
CTACGG | 1.19 fold enrichment (6-mer frequency, TF over GST control) | 1.27 fold enrichment (6-mer frequency, TF over GST control) | 1.22 fold enrichment (6-mer frequency, TF over GST control) | 1.21 fold enrichment (6-mer frequency, TF over GST control) | 1.29 fold enrichment (6-mer frequency, TF over GST control) | 1.31 fold enrichment (6-mer frequency, TF over GST control) | 1.24 fold enrichment (6-mer frequency, TF over GST control) | 1.28 fold enrichment (6-mer frequency, TF over GST control) | 1.24 fold enrichment (6-mer frequency, TF over GST control)
ATTAAT | 1.23 fold enrichment (6-mer frequency, TF over GST control) | 1.24 fold enrichment (6-mer frequency, TF over GST control) | 1.29 fold enrichment (6-mer frequency, TF over GST control) | 1.21 fold enrichment (6-mer frequency, TF over GST control) | 1.23 fold enrichment (6-mer frequency, TF over GST control) | 1.2 fold enrichment (6-mer frequency, TF over GST control) | 1.21 fold enrichment (6-mer frequency, TF over GST control) | 1.24 fold enrichment (6-mer frequency, TF over GST control) | 1.26 fold enrichment (6-mer frequency, TF over GST control)
CTCCCA | 1.47 fold enrichment (6-mer frequency, TF over GST control) | 1.33 fold enrichment (6-mer frequency, TF over GST control) | 1.45 fold enrichment (6-mer frequency, TF over GST control) | 1.38 fold enrichment (6-mer frequency, TF over GST control) | 1.41 fold enrichment (6-mer frequency, TF over GST control) | 1.39 fold enrichment (6-mer frequency, TF over GST control) | 1.43 fold enrichment (6-mer frequency, TF over GST control) | 1.36 fold enrichment (6-mer frequency, TF over GST control) | 1.34 fold enrichment (6-mer frequency, TF over GST control)
ATGGCC | 1.31 fold enrichment (6-mer frequency, TF over GST control) | 1.42 fold enrichment (6-mer frequency, TF over GST control) | 1.45 fold enrichment (6-mer frequency, TF over GST control) | 1.46 fold enrichment (6-mer frequency, TF over GST control) | 1.35 fold enrichment (6-mer frequency, TF over GST control) | 1.27 fold enrichment (6-mer frequency, TF over GST control) | 1.37 fold enrichment (6-mer frequency, TF over GST control) | 1.39 fold enrichment (6-mer frequency, TF over GST control) | 1.24 fold enrichment (6-mer frequency, TF over GST control)
TTCAAA | 1.23 fold enrichment (6-mer frequency, TF over GST control) | 1.23 fold enrichment (6-mer frequency, TF over GST control) | 1.4 fold enrichment (6-mer frequency, TF over GST control) | 1.2 fold enrichment (6-mer frequency, TF over GST control) | 1.34 fold enrichment (6-mer frequency, TF over GST control) | 1.24 fold enrichment (6-mer frequency, TF over GST control) | 1.26 fold enrichment (6-mer frequency, TF over GST control) | 1.3 fold enrichment (6-mer frequency, TF over GST control) | 1.36 fold enrichment (6-mer frequency, TF over GST control)
TCTTTG | 1.18 fold enrichment (6-mer frequency, TF over GST control) | 1.18 fold enrichment (6-mer frequency, TF over GST control) | 1.2 fold enrichment (6-mer frequency, TF over GST control) | 1.25 fold enrichment (6-mer frequency, TF over GST control) | 1.25 fold enrichment (6-mer frequency, TF over GST control) | 1.21 fold enrichment (6-mer frequency, TF over GST control) | 1.21 fold enrichment (6-mer frequency, TF over GST control) | 1.05 fold enrichment (6-mer frequency, TF over GST control) | 1.31 fold enrichment (6-mer frequency, TF over GST control)
TTCTCT | 1.29 fold enrichment (6-mer frequency, TF over GST control) | 1.3 fold enrichment (6-mer frequency, TF over GST control) | 1.27 fold enrichment (6-mer frequency, TF over GST control) | 1.32 fold enrichment (6-mer frequency, TF over GST control) | 1.33 fold enrichment (6-mer frequency, TF over GST control) | 1.27 fold enrichment (6-mer frequency, TF over GST control) | 1.3 fold enrichment (6-mer frequency, TF over GST control) | 1.16 fold enrichment (6-mer frequency, TF over GST control) | 1.29 fold enrichment (6-mer frequency, TF over GST control)
